Source: PubChem (Broad Institute)
Compounds with a hit are over-represented: about 0.9% of the library has one in this group of screens.
BJeLR viability: BJeLR cell viability reduction. 30,000 compounds, 0.64% hits. BJeLR fibroblasts viability, CellTiterGlo ATP luminescence, 48 h; HRASV12, hTERT and SV40 LT/ST transformed. viability loss activity score, % (no concentration beside the values); in the data active means viability loss activity score above about 50%;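 further: higher score means fewer live cells and less ATP luminescence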
A1 inhib: inhibitors of A1 | MEF A1-2A-BIM cells, caspase-Glo luminescence, 3 h; percent of clofoctol signal, DMSO as zero | caspase activation, % (concentration not given with the values) | 21,000 compounds, 0.51% hits | AID 2241;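 active means most replicate scores above 10, or exactly half above 10 with mean activity above 10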;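 further: effector caspase 3 and 7 activity cleaving a DEVD luciferin substrate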
Each line names hits and unclear results; the compound was inactive in the other large screens.

c1ccc2c(c1)cc1ccc3cccc4ccc2c1c34	none
CC1=C(C(=O)OC(C)(C)C)C2(C(=O)Nc3ccccc32)C(C#N)=C(N)O1 (stereo not given)	none (no result: A1 inhib)
COC(=O)c1ccc(OP2(=O)COc3ccccc3OC2)cc1	none
O=C1c2ccccc2-c2cccc3cccc1c23	BJeLR viability 74
COC[C@H]([C@@H](O)[C@@H](O)C(=O)NCC[C@@H](C)c1nc(/C=C/C[C@H]2OC3(C[C@H](O)[C@H]2C)OC([C@@H](C[C@@H](O)[C@@H](C)[C@@H](O)[C@@H](C)/C=C(C)/C(C)=C/C=C/C(C)=C\C#N)OC)[C@@H](OP(=O)(O)O)C3(C)C)co1)N(C)C (stereo not given in full)	BJeLR viability 69
COc1cc[n+](OC(=O)N2CCCCC2)c(C)c1	none
CSc1nc(-c2ccc(Cl)cc2)nn1C(=O)N(C)C	none
COc1ccc(/C=C/C(=O)C2C(=O)NC34CCCCC3C2c2ccccc2O4)c(OC)c1OC (stereo not given)	none (no result: A1 inhib)
CC(C)c1cc2c(cc1O)[C@@]1(C)CCCC(C)(C)[C@@H]1CC2O (stereo not given in full)	none
O=C(NC(=O)c1ccccc1Cl)Nc1ccc2c(c1)S(=O)(=O)C=C2	none
O=C(CCNS(=O)(=O)c1ccccc1)Nc1ccc(Br)cc1C(=O)c1ccccc1	none
CC(=O)O[C@H]1C[C@H](O[C@H]2[C@@H](O)C[C@H](O[C@H]3[C@@H](O)C[C@H](O[C@H]4CC[C@@]5(C)C(CCC6C5C[C@@H](O)[C@]5(C)[C@@H](C7=CC(=O)OC7)CC[C@]65O)C4)O[C@@H]3C)O[C@@H]2C)O[C@H](C)[C@H]1O[C@@H]1O[C@H](CO)[C@@H](O)[C@H](O)[C@H]1O (stereo not given in full)	BJeLR viability 109
C=C1C(=O)O[C@@H]2/C=C(/C)CC/C=C(/C)C[C@@H](OC(=O)/C(=C/CO)CO)C12 (stereo not given in full)	none
O=C(CSC(c1ccccc1)c1ccccc1)Nc1ccccc1	none
CC(C)c1cc2c(cc1O)[C@@]1(C)C[C@@H](O)CC(C)(C)C1CC2 (stereo not given in full)	none
C=CC(C)(C)[C@]12C=C(OC)C(=O)N3/C(=C/c4cnc[nH]4)C(=O)N[C@@]31N(OC)c1ccccc12	none
COC1CC(OC2C(C)OC(OC3C(C)OC(OC4C(C)OC(O[C@H]5CC[C@@]6(C)C(=CC[C@]7(O)C6CC(OC(=O)c6ccccc6)[C@@]6(C)[C@]7(O)CC[C@@]6(O)C(C)=O)C5)CC4OC)CC3OC)CC2OC)OC(C)C1O (stereo not given in full)	BJeLR viability 75
CC[C@@]12CCCN3CC[C@]4(c5cccc(OC)c5N(C(C)=O)[C@@H]4CC1)[C@H]32	none
CC(=O)NCC1CCCN2CCCCC12 (stereo not given)	none
CCc1ccc(CN2CCN(Cc3cccc(OC)c3)CC2)cc1	none
CO[C@H]1[C@H](O)[C@H](O[C@H]2CC[C@]3(C)C4CC[C@]5(C)[C@H](C6=CC(=O)OC6)CC[C@]5(O)C4CC[C@@H]3C2)O[C@@H](C)[C@@H]1O[C@@H]1O[C@H](CO[C@@H]2O[C@H](CO)[C@@H](O)[C@H](O)[C@H]2O)[C@@H](O)[C@H](O)[C@H]1O (stereo not given in full)	BJeLR viability 100
Cn1c(CCN)nc2ccccc21	none
COc1cc2c(cc1O)C1Cc3ccc(OC)c(O)c3CN1CC2 (stereo not given)	none
CC[C@@H]1/C=C\C=C\C[C@H](C)C(O)[C@](C)(O)C(=O)[C@H](C)C(O)[C@H](C)C(=O)[C@H](C)[C@@H](O)[C@H](C)/C=C/C(=O)O[C@H]2[C@@H](C)[C@@H](CC1)O[C@@]1(CC[C@@H](C)[C@@H](C[C@H](C)O)O1)[C@@H]2C (stereo not given in full)	none
COc1ccc(C[C@H]2NC[C@H](O)[C@H]2OC(C)=O)cc1	BJeLR viability 117, A1 inhib 13
COC(=O)CC1=C(C(=O)OC)C2(C(=O)Nc3ccccc32)C(C(=O)OC)=C(N)O1 (stereo not given)	none
O=C(Nc1ccc2c(C(F)(F)F)cc(=O)oc2c1)c1cc(Cl)cc(Cl)c1	none
